mHTT-CaM PPI inh: mutant huntingtin-calmodulin interaction inhibitors – biochemical, AlphaScreen, primary screen; P42858; AlphaScreen His-mHTT/GST-CaM binding, luminescence; inhibition, % at 15 µM; 190,000 compounds, 3.6% hits;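 further: 0% = both proteins with DMSO and 100% = one protein alone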
Pf apPOL inh: Pf-apPOL inhibitors, biochemical, fluorescence. inhibition, % at 10 µM. Plasmodium falciparum apicoplast DNA polymerase (apPOL). 210,000 compounds, 0.25% hits. Recombinant Pf-apPOL, molecular beacon fluorescence, 1.5 h
* hit, by the source's call; i = inactive; nt = not tested or not shown. Rows were chosen to be rich in hits. Some 3.5% of all compounds tested hit in one or more screens of this group. No stated cut-off is given here; in the data, active means inhibition above about 50%; inactive means the rest.

SMILES | mHTT-CaM PPI inh | Pf apPOL inh
Cc1ccccc1C(=O)N1CCC2(C1)NCc1ccccc1NC2=NC(C)(C)C (configuration not stated) | 28.1 | -4.2
COc1ccc(OC)c(C2Sc3ccccc3NC3=C2C(=O)c2ccccc23)c1 (configuration not stated) | 71.0* | -54.7
COc1ccc(-c2cc(C(F)(F)F)n3ncc(C(=O)N4CCCC4)c3n2)cc1 | -6.0 | -7.1
COc1ccc(OC)c(S(=O)(=O)n2cc([N+](=O)[O-])cn2)c1 | 100.0* | -11.3
COc1ccc(NC(=O)CSc2nc3[nH]ncc3c(=O)n2-c2ccc(Cl)cc2)c(OC)c1 | 25.0 | -4.6
Cc1ccc(S(=O)(=O)N=C2C=CC(=O)C(Br)=C2)cc1 | 59.0* | -4.3
COc1cc(OC)cc(C(=O)Nc2nc(-c3ccccn3)cs2)c1 | 100.0* | -6.2
Cc1ccc(NC(=O)Cn2cc(-c3ccc(C)cc3)oc2=O)cc1 | 0.7 | -0.3
COc1ccc(Br)cc1/C=C1\C(=O)Nc2ccc(Br)cc21 | 5.0 | -36.8
CC1(C)CCN2CCC(C)(C)c3c(O)ccc1c32 | 70.6* | -3.8
Cc1ccc(C)c(N2CCN(Cc3ccc(-c4ccccc4[N+](=O)[O-])o3)CC2)c1 | 69.5* | 2.2
CN(C)c1ccc(NC(=O)CC2SC(=N)NC2=O)cc1 (configuration not stated) | -6.0 | 1.1
COCCCNC(=O)c1ccc(Cl)c(NC(=O)Nc2ccc(Cl)c(Cl)c2)c1 | 52.0* | -12.5
Cc1noc(-c2nn(C)c3c2CN(C(=O)NCC(C)C)CC3)n1 | -5.3 | -4.8
CCCNC(=O)c1nc2cccnc2n(CC)c1=O | -1.1 | -5.3
COc1ccc(CN2CCc3nc(N4CCN(c5ncccn5)CC4)ncc3C2)cc1 | 100.2* | -3.5
CCc1nc2c(c(=O)n1CC(=O)Nc1ccc(F)cc1F)CN(Cc1ccccc1)CC2 | 9.6 | -3.6
Cc1ccc2nc(/C(C#N)=C/c3cccc(Br)c3)[nH]c2c1 | -21.2 | -1.6
Cc1ccc(SC[C@H](c2ccccc2)N2CCN(CCc3ccccc3)CCC2=O)cc1 | 100.5* | 5.7
Cc1ccc(C)c(CN2C(=O)NC3(CCN(C(=O)Cc4ccc(F)cc4)CC3)C2=O)c1 | 21.9 | -6.6
COc1cc2c(cc1OC)C(COc1cccc(C(F)(F)F)c1)N(C(=O)c1ccco1)CC2 (configuration not stated) | 100.0* | -3.9
COc1ccc(C(NC(=O)C(C)C)c2ccc3cccnc3c2O)cc1 (configuration not stated) | 100.0* | 10.2
Cc1cc(O)cc2c1C(=O)C(=Cc1cccs1)O2 | 0.6 | -7.7
O=C(CCc1ccccc1)NC(c1cccs1)c1cc(Cl)c2cccnc2c1O (configuration not stated) | 31.0 | -4.0
CCOC(=O)N1CCc2c(sc(NC(=O)c3cc(C)on3)c2C(=O)OC)C1 | -12.1 | -2.0
SMILES | mHTT-CaM PPI inh | Pf apPOL inh
O=[N+]([O-])c1cccc(C=Nc2ccc(I)cc2)c1O | 3.0 | -3.6
O=C(NCc1cccnc1)c1nc(-c2cccc(F)c2)n2c1CCCCC2 | 10.1 | 1.4
O=C(c1ccc(OCC2CCN(C(=O)c3cccc(F)c3)CC2)cc1)N1CCCC1 | 4.8 | -7.4
O=C(c1ccc2nc(N3C(=O)CCC3=O)sc2c1)N(CCO)c1ccccc1 | 10.5 | -3.6
C=C(C)CC1Nc2ccccc2NC1CC(=C)C (configuration not stated) | 56.0* | nt
Cc1nc2ccccn2c1-c1csc(N)n1 | -0.7 | nt
Cc1ccc(C(=O)N2CCc3c(c(-c4nc(-c5ccccc5)no4)nn3C)C2)cc1 | 4.2 | -3.5
CC(C(=O)Nc1cc(Cl)ccc1C#N)n1nc(-c2ccc(F)cc2)ccc1=O (configuration not stated) | -5.3 | -5.5
Cc1ccc(C(=O)N2CCC(Cc3nnc(-c4ccccc4)o3)CC2)s1 | 7.4 | -10.4
Cn1ccnc1SCc1cc(=O)c(OC(=O)C2(c3ccc(Cl)cc3)CCCC2)co1 | 88.5* | 0.7
COc1ccccc1NC(=O)c1cccc(Cl)c1Cl | -19.4 | -4.4
CCOc1ccc(N=c2scc(-c3ccc(F)cc3)n2CCCO)cc1 | 31.0 | -6.9
Cc1ccc(N2NC(=O)/C(=C\c3ccc(O)c([N+](=O)[O-])c3)C2=O)cc1Cl | 33.0 | 6.2
O=C1CSC(c2ccc(Br)cc2)N1Cc1ccco1 (configuration not stated) | 1.0 | -0.6
O=C(Nc1cccnc1)c1ccc([N+](=O)[O-])o1 | -3.9 | 6.3
COc1ccccc1CC(=O)N1CCN(c2ccc(-c3ccccn3)nn2)CC1 | 100.2* | -21.2
C#CCOc1ccc(/C=C2\C(=O)ON=C2C)cc1OC | 22.0 | -2.9
COc1ccc(-c2nc(-c3ccc4oc(C)nc4c3)no2)cc1 | -13.7 | 2.1
COc1ccc(S(=O)(=O)NCc2ccc(CNS(=O)(=O)c3ccc(OC)cc3)cc2)cc1 | 58.7* | -2.2
O=C(NCCc1ccccc1)[C@@H]1CC=C[C@@H]2CCN(Cc3ccc(Cl)c(Cl)c3)C(=O)[C@@H]21 | 99.5* | -9.1
O=C1Nc2ccc(Br)cc2/C1=C/c1ccc(O)c(O)c1 | 96.0* | 2.3
CC(=O)c1cccc(NS(=O)(=O)c2ccc3[nH]c4c(c3c2)CCCCC4)c1 | 99.0* | -3.8
CCCCN(C)S(=O)(=O)c1ccc(C(=O)Nc2nc3c(s2)Cc2ccccc2-3)cc1 | -6.0 | -1.8
O=C1C(=O)N(CCN2CCCCC2)c2ccccc21 | 2.6 | 8.1
COc1ccc(CN2CCN(C(=O)c3cccs3)CC2)cn1 | 5.6 | 1.6
SMILES | mHTT-CaM PPI inh | Pf apPOL inh
Cc1cc(C)c(S(=O)(=O)N2CCCC2c2nc(-c3cccc(F)c3)no2)c(C)c1 (configuration not stated) | -13.4 | -0.2
CN(CC(=O)NCc1cccnc1)S(=O)(=O)c1ccc2[nH]c3c(c2c1)CCCC3 | 21.4 | -5.0
CCn1ncc(CN2CCC(Nc3ncnc4c3CCC4)CC2)c1C | -11.5 | 1.7
CSc1cccc(NC(=O)N2CCCC(C)(C(=O)NCc3ccc(F)cc3)C2)c1 (configuration not stated) | 5.0 | 1.0
COc1ccc(N=C2SC(C(=O)N3CCN(c4ccc(F)cc4)CC3)CC(=O)N2C)cc1 (configuration not stated) | 51.0* | -8.3
COc1cc(OC)c2c(c1C(CCN1CCCC(C)C1)c1ccc(N(C)C)cc1)OC(=O)CC2c1ccc(N(C)C)cc1 (configuration not stated) | 100.3* | -4.3
COc1ccc(C2CC(O)(c3ccccc3)Oc3c(C)ccc(C)c32)cc1 (configuration not stated) | 46.0 | -5.7
Cc1cccc(-n2c(CN3CCN(C(=O)Nc4ccccc4F)CC3)nc3cccnc32)c1 | -2.5 | -2.4
N#Cc1ccc([N+](=O)[O-])s1 | nt | 2.1
OC(COCC12CC3CC(CC(C3)C1)C2)CN1CCCC1 (configuration not stated) | 10.6 | -1.6
c1cc(COc2ccc3c(c2)OCO3)no1 | 1.8 | nt
COc1ccc(CCNC(=O)Cc2csc(SCc3ccc(F)cc3)n2)cc1OC | 21.7 | -8.1
Cc1ccc(NC(=O)Nc2cc(F)c3nc(N4CCOCC4)ccc3c2)cc1 | 12.3 | -2.8
CCc1nc(C2CCCN(C(=O)C3CCCCC3)C2)n[nH]1 (configuration not stated) | -6.8 | 13.4
O=C(c1c(F)cccc1F)N1CCCC(c2ccnc(-c3ccc(F)cc3)n2)C1 (configuration not stated) | 0.2 | -6.4

Source: PubChem BioAssay
